Screening data deposited in PubChem BioAssay by several laboratories.
tim23-1 inh: growth inhibitors of tim23-1 mutant yeast, primary screen, luminescence, uHTS | S. cerevisiae tim23-1 growth, BacTiter-Glo luminescence, 24 h | inhibition, % at 20 µM | 330,000 tested, 1.3% active | AID 463212, 2010;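 active = growth inhibition of the mutant yeast at or above 50%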;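 also: temperature-sensitive mutant grown at 25 °C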
SKKanGAS inh: S. pyogenes SKKanGAS growth inhibitors in kanamycin, primary screen, streptokinase expression inhibitor project, SKKanGAS strain, BacTiter-Glo luminescence. 300,000 tested, 1.3% active. AID 1662, 2009. 6 h. inhibition, % at 7.5 µM;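 active = mean replicate score, as percent of positive control median, at least 50; inconclusive = mean below 50 but one replicate at or above 50; inactive = mean and every replicate below 50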;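 also: strain carries kanamycin resistance gene driven by streptokinase promoter and grows in 40 µg/ml kanamycin; loss of luminescence reflects streptokinase promoter inhibition or plain growth inhibition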
tim10-1 inh: growth inhibitors of tim10-1 mutant yeast, primary screen, luminescence, uHTS. S. cerevisiae tim10-1 ts strain growth, BacTiter-Glo, 24 h. inhibition, % at 20 µM. 330,000 tested, 2.2% active;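 active = inhibition of at least 40%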;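 also: mutant grown at 25 °C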
Calb FLC: C. albicans growth inhibition with fluconazole, primary screen, CaCi-2 strain, Alamar Blue fluorescence. C. albicans CaCi-2 (fluconazole-resistant clinical isolate) + fluconazole, 48 h. growth inhibition, % (test concentration not listed). 300,000 tested, 0.57% active;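 active = growth inhibition above about 58% in most replicates, limit read from the data, passing the limit was not always enough; inconclusive = exactly half the replicates above a set limit; inactive = most replicates below a set limit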;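 also: all wells also contain fluconazole at 8 µg/ml as a sub-toxic cotreatment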
PfHsp90 set2: growth inhibition of PfHsp90-expressing yeast, primary screen, antimalarial PfHsp90 inhibitor project, S. cerevisiae, BacTiter-Glo luminescence, single point, set 2 | BacTiter-Glo ATP, 48 h; yeast lacking PDR1 and PDR3 efflux regulators | inhibition, % at 9.4 µM | 310,000 tested, 0.32% active;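 active = every replicate shows inhibition above about 80%, whatever the replicate mean, limit read from the data; inconclusive = mean inhibition reaches the set limit but some replicate falls short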
TIM10 inh: growth inhibitors of isogenic TIM10 control yeast, primary screen, counter-screen for tim10-1 yeast inhibitor project, luminescence, uHTS; S. cerevisiae TIM10 strain growth, BacTiter-Glo luminescence, 24 h; inhibition, % at 10 µM; 330,000 tested, 1.4% active;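 active = inhibition of 40% or more at the single tested concentration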;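 also: wild-type TIM10 isogenic control strain grown at permissive 25 °C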
tim10-1 conf: growth inhibitors of tim10-1 mutant yeast, confirmation, single concentration, luminescence, S. cerevisiae; S. cerevisiae tim10-1 ts strain growth, BacTiter-Glo, 24 h; shares compounds with tim10-1 inh; inhibition, % at 20 µM; AID 463213, 2010; 7,400 tested, 56% active;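 active = inhibition of yeast growth at or above a set limit in either of two repeat tests at 20 µM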;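 also: tim10-1 mutant grown at permissive 25 °C to find synthetic lethal compounds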
Of the large screens only hits and unclear results are named; the others gave an inactive call (follow-up assays come after a bar, where shown). A selection: hits, their analogues and other compounds. The true share with any hit is near 4.7%.

Clc1ccc2c(c1)-c1nnc(Br)n1-c1ccccc1S2	tim10-1 inh 48 (no result: Calb FLC) | tim10-1 conf inactive
Cc1ccc(NC(=O)c2ccccc2NC(=O)Cc2ccccc2)cc1	tim10-1 inh 44 | tim10-1 conf inactive
COc1ccc(CN(C)CC(=O)Nc2ccccc2C(=O)NC2CC2)cc1	none (no result: SKKanGAS inh, Calb FLC)
Cc1ccc2c(c1)C(O)(CC(=O)/C=C/C=C/c1ccccc1)C(=O)N2 (stereo not given)	tim10-1 inh 40 | tim10-1 conf 28
Cc1cc(C)n(C(=O)/C(C#N)=N/Nc2cc(Cl)cc(Cl)c2)n1	SKKanGAS inh 90, tim10-1 inh 47 | tim10-1 conf 56
NNc1nc(-c2ccccc2Cl)nc2ccccc12	none
COc1cc(C2=NOC(C(=O)N3CCCc4ccccc43)C2)cc(OC)c1OC (stereo not given)	tim10-1 inh 40 | tim10-1 conf inactive
CC1CCC2(CC1)NC(=O)N(CC(=O)N1CCOCC1)C2=O (stereo not given)	none (no result: SKKanGAS inh, Calb FLC)
CC(C)NC(=S)N/N=C1\CCCCc2ccccc21	tim10-1 inh 57 | tim10-1 conf 38
Fc1cccc(Cl)c1CSc1ccc2nnc(-c3ccccn3)n2n1	tim10-1 inh 40.4 | tim10-1 conf 30.8
COc1cc(OC)cc(C(=O)N[C@H](C(=O)NC2CCCc3ccccc32)C(C)C)c1 (stereo not given in full)	none (no result: SKKanGAS inh, Calb FLC)
Cc1cc(Cl)ccc1OCCCC(=O)N1CCOCC1	tim10-1 inh 42.4 (no result: PfHsp90 set2) | tim10-1 conf inactive
O=C(c1cc(C2CC2)nn1-c1ccccc1)N1CCN(c2ccc(O)cc2)CC1	none (no result: SKKanGAS inh, Calb FLC)
COc1ccc(CN2C(=O)c3cccnc3C2=O)cc1S(=O)(=O)N1CCOc2ccc(C)cc21	none
COCCCN(C(=O)c1ccccc1F)c1nc(-c2ccc(OC)cc2)cs1	none
Oc1ccccc1CNc1ccc(OC(F)(F)F)cc1	tim10-1 inh 42 | tim10-1 conf inactive
Cc1ccc(-c2nc(Nc3ccc(N4CCOCC4)cc3)c3ccccc3n2)cc1	none
O=C(NCCc1ccc(Cl)cc1)c1ccc(S(=O)(=O)N2CCCC2)cc1	tim10-1 inh 48 | tim10-1 conf 45
Oc1c(Cl)cc(Cl)c2c1NCCC2	SKKanGAS inh 68.6, tim10-1 inh 49.7 | tim10-1 conf inactive
CC(C)(C)NC(=O)NC(=O)CSc1ccc(S(=O)(=O)N2CCCCC2)cn1	none (no result: SKKanGAS inh, Calb FLC)
CCC(=O)Nc1nnc(S(=O)(=O)N2CCc3ccccc32)s1	tim10-1 inh 49 | tim10-1 conf inactive
FC(F)(F)c1nc2ccccc2c2nc3ccccc3n12	tim10-1 inh 41 | tim10-1 conf inactive
COc1ccc(C(=S)N2CCCCCC2)cc1	tim10-1 inh 40 (no result: PfHsp90 set2) | tim10-1 conf inactive
CC(C)(C)Cc1nc2ccccc2n1CCc1ccccc1	tim10-1 inh 41 | tim10-1 conf inactive
NC1=NC[C@H](Cc2ccc(O)cc2)N1CCCCC1CCCCC1	none
O=C(Nc1ccccc1C(=O)NCc1ccccc1)c1ccccc1Br	none
C/C(=N\Nc1cc(C(F)(F)F)ccc1Cl)c1ccccc1O	tim10-1 inh 46.7 | tim10-1 conf 38.3
CCC1(CC)CNC(=O)NC1	none (no result: tim23-1 inh, SKKanGAS inh, tim10-1 inh, Calb FLC, TIM10 inh)
O=C(c1cc2ccccc2o1)N1CCN(S(=O)(=O)c2cccs2)CC1	none
COc1cc(C(=O)N2CCN(c3cccc(C)c3C)CC2)cc(OC)c1OC	tim10-1 inh 42 | tim10-1 conf inactive
O=C(COc1ccc(Br)cc1)OCCN1CCCCC1	none
COc1ccccc1N1CCN(C(=O)c2cc(-c3ccc(F)cc3)[nH]c2C)CC1	tim10-1 inh 43 | tim10-1 conf 41
CCOC(=O)c1cc(-c2ccncc2)nc2c1c(C)nn2-c1ccccn1	tim10-1 inh 45.3 | tim10-1 conf 33.9
O=C1C2C3C=CC(CC3)C2C(=O)N1c1ccc(F)cc1 (stereo not given)	none
COc1ccc(C(=O)NC(=S)Nc2ccc(CN3CCOCC3)cc2)cc1Cl	tim10-1 inh 52 (no result: Calb FLC) | tim10-1 conf inactive
C/C(=N/NC(=O)c1cc(C)[nH]n1)c1ccco1	none
c1ccc(CSc2ncn(-c3ccccc3)n2)cc1	none
CN(C)c1nc(-c2ccccn2)nnc1-c1ccccc1	tim10-1 inh 40.1 | tim10-1 conf inactive
Cc1ccc(-n2nc(-c3cccs3)cc2C(=O)NCC2CCCO2)c(C)c1 (stereo not given)	tim10-1 inh 40.7 | tim10-1 conf inactive
CCOc1ccccc1NC(=O)C1CCN(S(C)(=O)=O)CC1	none
Cc1cccc(C)c1OC(=O)CCN1C(=O)C2C3C=CC(C4CC34)C2C1=O (stereo not given)	tim10-1 inh 40.8, Calb FLC inconclusive | tim10-1 conf inactive
C[C@@H](C(=O)NC1CCCC1)N1C(=O)N2CCc3c([nH]c4ccccc34)[C@@]2(C)C1=O	none
CCCCNC(=S)Nc1ccc([N+](=O)[O-])cc1	tim10-1 inh 50.0 | tim10-1 conf inactive
CC(Cn1cncn1)C(=O)N1CCN(S(=O)(=O)c2ccc(Cl)cc2)CC1 (stereo not given)	none
CC(C)N1CCN(Cc2cn[nH]c2C2CCCCC2)CC1CCO (stereo not given)	none
Clc1ccccc1-c1nn2c(-c3ccncc3)nnc2s1	tim10-1 inh 43 (no result: PfHsp90 set2) | tim10-1 conf 43
O=C(Nc1nc(-c2ccccn2)cs1)c1ccc(Cl)s1	SKKanGAS inh 101.8, tim10-1 inh 51.1 | tim10-1 conf inactive
CCOC(=O)c1c(C)[nH]c(C)c1C(=O)COC(=O)c1cc2ccccc2cc1O	tim10-1 inh 47 | tim10-1 conf inactive
O=C(O)/C=C\c1cccc(-n2nnnc2SCc2ccccc2F)c1	none
CC(C)(C)c1ccc(OC(=O)CN2C(=O)C3C4CCC(C4)C3C2=O)cc1 (stereo not given)	tim10-1 inh 41.7 | tim10-1 conf inactive
O=C(c1ccc(Cn2c(=O)[nH]c3ccccc3c2=O)cc1)N1CCN(c2ccccn2)CC1	none
CC(C)CC1Nc2ncnc(N3CCN(c4ccccc4)CC3)c2N(Cc2ccccc2)C1=O (stereo not given)	none
O=C(/C=C/C=C/c1ccccc1)CC1(O)C(=O)N(CCc2ccccc2)c2ccccc21 (stereo not given)	tim10-1 inh 45 (no result: PfHsp90 set2) | tim10-1 conf 52
COc1ccc(N2CCOCC2)c(NC(=O)c2cc3ccccc3o2)c1	none
O=C(NCCN1CCN(C(=O)c2cccc(OC(F)F)c2)CC1)c1cccc(OC(F)F)c1	none (no result: SKKanGAS inh, Calb FLC, PfHsp90 set2)
